In the library only some 19% were active in any assay of this set; here they are far more common.
HT1080 IDH1KD tx = toxicity to HT-1080 IDH1 knockdown cells (counter line); HT-1080 IDH1 knockdown viability, ATP luminescence, 48 h; Potency, µM (series often up to 46.1 µM), inactives show top-dose activity, negative = toxicity, hits mostly cytotoxic; hit rate 2% among 360,000; AID 686971;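 note: 0% = DMSO wells and -100% = cell-free medium wells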
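CellTiter-Glo luminescence after 48 h compound exposure at 37 degrees C of IDH1-knockdown HT-1080 cells in 5% FBS RPMI. %Activity scaled between DMSO wells and cell-free media wells, with curves fitted and assigned curve classes.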
KB-3-1 tox = KB-3-1 parental cell cytotoxicity; KB-3-1 viability, CellTiter-Glo ATP luminescence, 72 h; Potency, µM (series often up to 46.1 µM), usual class: cytotoxic; hit rate 1.4% among 400,000; AID 1347075; note: nearly all actives have a fitted effect of over 60% in size
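72 h, 37 °C compound treatment of KB-3-1 parental cells; CellTiter-Glo added, 10 min, luminescence read. Data corrected against DMSO-only plates and normalized before curve fitting.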
DT40 TDP1 CPT = growth inhibition of DT40 Tdp1-/-;hTDP1 cells with camptothecin (screen for TDP1 inhibitors); chicken DT40 Tdp1-/-;hTDP1 cells + 20 nM CPT, ATP luminescence, 48 h; Potency, µM (highest dose often 46.2 µM), for the others: top-dose activity change, negative = growth inhibition, usual class: inhibitors; hit rate 12% among 420,000; AID 686979; note: nearly all actives have a fitted effect of over 55% in size
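Chicken DT40 Tdp1-/- cells complemented with human TDP1, 400 cells/well, exposed to compounds plus 20 nM camptothecin for at least 48 h at 37 C; viability read as ATP content by CellTiter-Glo luminescence.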
HT1080NT lethal = kills 2HG-producing HT-1080-NT fibrosarcoma cells; HT-1080-NT fibrosarcoma viability, CellTiter-Glo ATP luminescence, 48 h; Potency, µM (series often up to 46.1 µM), without a hit: top-dose activity, negative = less viability, usual class: cytotoxic; hit rate 1.6% among 360,000; AID 686970;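 note: NT is the 2HG producing partner of a matched IDH1 knockdown line; 0% = DMSO-treated cells and -100% = media-only wells without cells; nearly all actives have a fitted effect of over 55% in size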
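HT-1080-NT fibrosarcoma cells (2HG-overproducing), 750 cells/well in RPMI with 5% FBS, dosed after 2 h and incubated 48 h at 37C. CellTiter-Glo luminescence normalized to DMSO and no-cell wells; concentration-response curves fitted and classed.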
DT40 TDP1 no CPT = qHTS for Inhibitors of human tyrosyl-DNA phosphodiesterase 1 (TDP1): qHTS in cells in absence of CPT; hit rate 15% among 420,000; DT40 Tdp1-/- hTDP1 cells, no CPT, ATP luminescence, 48 h; Potency, µM (highest dose often 46.2 µM), inactives show at the top dose activity change, negative = growth inhibition, hits mostly inhibitors; AID 686978, 2013; note: nearly all actives have a fitted effect of over 55% in size
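Readout: luminescence from CellTiter-Glo after 30 min in the dark at RT. Cells: DT40 Tdp1-/- with stable hTDP1, 400/well. Exposure: compounds alone, ≥48 hr, 37 °C.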
KB-V1 MDR tox = KB-V1 MDR subline cytotoxicity; KB-V1 MDR cells viability, CellTiter-Glo, 72 h; Potency, µM (doses to about 46.1 µM), hits mostly cytotoxic; hit rate 3.4% among 400,000; AID 1347076; note: nearly all actives have a fitted effect of over 60% in size
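KB-V1 cells (P-gp-expressing MDR subline of KB-3-1) in phenol-red-free DMEM with 10% FBS were exposed to library compounds over a concentration series for 72 h at 37 degrees C. Viability read by CellTiter-Glo luminescence; concentration-effect curves fitted after normalization.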
* marks the source's active call; other numbers are inactive results; i = inactive; ? = inconclusive; . = not tested or not shown; [ ] = remark or other dose. Calls come from the whole dose curve; as a rule, active = well fitted curve in the direction sought with a large enough effect; inconclusive = small, poorly fitted or top-dose-only effect, or another doubt; inactive = no such curve, though single readings can be large; an effect the other way counts as inactive or inconclusive. Unless noted, % is set by controls: 0 for no effect and ±100 for the full control effect; potency is the fitted concentration of half-maximal effect.

SMILES	HT1080 IDH1KD tx	KB-3-1 tox	DT40 TDP1 CPT	HT1080NT lethal	DT40 TDP1 no CPT	KB-V1 MDR tox
Cc1cc(C)c(/C=C/c2onc(C)c2S(=O)(=O)N2CCC(C(=O)Nc3cccc(C)c3C)CC2)c(C)c1	.	.	5.2µM*	.	6.5µM*	.
CC(C)(C)OC(=O)NCCC(=O)N/N=C/c1ccc2ncccc2c1	14%	i	2%	13%	?	i
CCN(CC)S(=O)(=O)c1ccc2c(c1)c(=O)c(C(=O)N1CCN(c3cc(Cl)ccc3C)CC1)cn2C	.	i	16µM*	.	?	i
CC(C)CC1C(=O)N(Cc2cn(CCC3OCCO3)nn2)CCS(=O)(=O)N1Cc1ccc(-c2ccc(Cl)c(Cl)c2)cc1 (configuration not stated)	?	i	8.2µM*	?	5.2µM*	i
Cn1cc(S(=O)(=O)N2CCOCC2)cc1C(=O)Nc1cccc(C#N)c1	.	i	1%	.	2%	i
Cc1cccc(-n2c(C)nc3cc(C(=O)NC4CCCCCC4)ccc32)c1	.	i	13µM*	.	23µM*	i
COc1cccc(CN(C)C(=O)[C@@H](NC(=O)c2ccc(C)cc2)C(C)C)c1	-10%	i	21µM*	1%	21µM*	i
CCc1nnc(NC(=O)C(=O)c2cc(C)n(-c3ccccc3)c2C)s1	.	i	-5%	.	-25%	i
O=C(COc1ccc(S(=O)(=O)N2CCOCC2)cc1Cl)NC1CCCCC1	-9%	.	?	-6%	-21%	.
O=C(Nc1ccc(N2CCCC2)cc1)c1ccccc1F	-21%	i	10µM*	-19%	?	?
COc1ccc(CNC(=O)C2CCN(S(=O)(=O)c3c(C)noc3/C=C/c3cccs3)CC2)cc1	.	.	-23%	.	-27%	.
COc1ccc(-n2nnnc2SCC(=O)Nc2nc3c(s2)CCCC3)cc1	18µM*	i	?	-21%	?	i
CCOC(=O)N1CCC(NC(=O)c2ccc3c(c2)N(Cc2ccccc2)C(=O)c2ccccc2S3=O)CC1 (configuration not stated)	.	i	-1%	.	-2%	i
Cc1cccc(N2CCN(C(=O)Cn3c(C)c4cnn(-c5ccccc5)c(=O)c4c3C)CC2)c1C	.	?	7.3µM*	.	5.8µM*	i
CCCCN(C=O)c1c(CC)nc2c(OCC(=O)N3CCOCC3)cccn12	15%	i	-9%	-1%	-7%	i
CSc1ccc(CCNC(=O)c2cc(C)nc3c2c(C)nn3-c2ccccc2)cc1	.	i	-14%	.	?	i
O=C(CN1CCN(c2cccc(Cl)c2)CC1)Nc1ccc([N+](=O)[O-])cc1C(=O)Nc1ccccc1F	12%	i	?	15%	23µM*	i
COc1ccc(NC(=O)c2nc(SC)ncc2Cl)cc1	10%	i	-14%	3%	1%	i
CCN1/C(=C/c2ccc3ccccc3[n+]2CC)C=Cc2ccccc21	8.2µM*	0.82µM*	1.6µM*	6.5µM*	1.5µM*	?
CC1CCCCN1c1cc(C#N)c(C#N)cc1[N+](=O)[O-] (configuration not stated)	26%	i	18µM*	5%	-24%	i
CCc1nnc(NC(=O)c2ccc(S(=O)(=O)N3CCCCCC3)cc2)s1	-3%	i	-5%	?	-5%	i
CSC1=NC2(CC(c3ccccc3)Oc3cc(O)ccc32)CC(C)(C)N1 (configuration not stated)	-18%	i	23µM*	-15%	21µM*	i
CCCn1c(N)c(N(CCOC)C(=O)c2c(CC)noc2C)c(=O)[nH]c1=O	22%	i	7%	5%	-10%	i
COc1ccc(C)cc1NC(=O)C(=O)NCCc1sc(-c2ccc(Cl)cc2)nc1C	.	i	-9%	.	-27%	i
